Assay [1] can be described thus: Cellular Toxicity (caspase-3) Mesangial (AID 660).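 Note: combined caspase 3 and 7 activity read by Caspase-Glo luminescence; cells exposed to compound for 16 h before the caspase read.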 Conditions: mesangial cells, normalized: DMSO 0%, 100 µM tamoxifen 100%; at 91.7 µM (top of the series). The method in brief:
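Human renal glomerular mesangial cells, 1000/well, 5 h at 37 C before 16 h compound treatment. Caspase-Glo 3/7 luminescence after 20 min; normalized to DMSO and 100 uM tamoxifen, AC50 from Hill fit.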

The nature of assay [2]: Cellular Toxicity (caspase-3) SK-N-SH (AID 661).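 Note: 0% = DMSO basal and 100% = 10 µM staurosporine.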 The method in brief: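 Human SK-N-SH neuroblastoma cells, 1500/well, were exposed to compounds for 16 hours at 37 °C. Caspase-Glo 3/7 luminescence was normalized to DMSO (basal) and 10 uM staurosporine (100%), and AC50 came from a Hill fit.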
Assay [3] in a line: Cellular Toxicity (caspase-3) Hek293 (AID 664).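 Note: cells exposed to compound for 16 h at 37 °C before readout.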 Conditions: HEK293 caspase-3 activation, DMSO = 0%, 100 µM tamoxifen = 100%; at 92.2 µM (top of the series). A digest of the protocol:
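HEK293 cells in complete medium treated 16 h at 37 °C, then Caspase-Glo 3/7 luminescence read after 20 min at room temperature. Normalized to DMSO and 100 uM tamoxifen; AC50 from Hill fit of concentration-response.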

Assay [4] is described as follows: Cellular Toxicity (caspase-3) N2a (AID 665).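 Note: compound exposure lasted 16 h at 37 °C before readout.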 The method in brief: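 Mouse N2a neuroblastoma cells, 1500 per well, treated 16 h at 37 °C in complete medium; caspase-3/7 activity by Caspase-Glo luminescence after 1 h. Normalized to DMSO and 10 uM staurosporine; AC50 from Hill fits.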
A short description of assay [5]: Cellular Toxicity (caspase-3) NIH 3T3 (AID 666).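 Note: caspase signal read after 16 h compound exposure; 0% = DMSO basal and 100% = 100 µM tamoxifen stimulation.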 A digest of the protocol: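 Mouse NIH 3T3 fibroblasts (1000/well) treated 16 h at 37 C; caspase-3/7 activity measured by Caspase-Glo 3/7 luminescence after 20 min. Normalized to DMSO and 100 uM tamoxifen; AC50 from Hill fits.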
A short description of assay [6]: Cellular Toxicity (caspase-3) Renal Proximal Tubule (AID 667).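 Note: cells exposed to compound for 16 hours at 37 °C before detection; 0% = DMSO basal and 100% = 10 µM staurosporine.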 Conditions: Potency: caspase-3 activation. A digest of the protocol:
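Freshly isolated primary rat kidney proximal tubule cells, 1000/well, treated 16 hr at 37 °C, then Caspase-Glo 3/7 luminescence after 1 hr. Normalized to DMSO and 10 uM staurosporine; AC50 from Hill fit.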

The target in assay [7] is Cytochrome P450 3A4 (Homo sapiens) (UniProt P08684). The assay is described as follows: qHTS Assay for Inhibitors and Substrates of Cytochrome P450 3A4 (AID 884). Note: % is set by controls: 0 for no effect and ±100 for the full control effect; nearly all actives have a fitted effect of over 50% in size. A digest of the protocol:
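20 nM human CYP3A4 with 25 uM Luciferin-PPXE (at KM) in 200 mM KPO4, preincubated 10 min with compound; NADPH regeneration started a 60 min RT reaction. Luciferin detected by luminescence, normalized to 57 uM ketoconazole as full inhibition.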

The nature of assay [8]: Cell Viability - LYMP2-001 (AID 921).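 Note: cells exposed to compound for 24 h at 37 °C; nearly all actives have a fitted effect of over 70% in size.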 Note: potency is the fitted concentration of half-maximal effect. A digest of the protocol:
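Human lymphoblastoid LYMP2-001 cells, 2500 per well, in complete medium, treated 24 h at 37 C. Viability from cellular ATP by CellTiter-Glo luminescence; AC50 from Hill-equation fits of qHTS concentration-response.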

Assay [9] is described as follows: Cellular Toxicity (caspase-3) H-4-II-E (AID 663).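 Note: cells exposed to compound for 16 hr before readout.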 Conditions: H-4-II-E rat hepatoma, scaled: DMSO 0%, 100 µM tamoxifen 100%; at 92.2 µM (top of the series). A digest of the protocol: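 Apoptosis induction is scored as increased luminescence from caspase 3/7 substrate cleavage in rat hepatoma H-4-II-E cells exposed to compound for 16 hr. Activity is scaled between DMSO and 100 uM tamoxifen.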

SMILES strings stand for the structures. Values without a mark were called inactive. Results filed as inconclusive are left out. The source made the active and inactive calls. Calls come from the whole dose curve; as a rule, active = well fitted curve in the direction sought with a large enough effect; inconclusive = small, poorly fitted or top-dose-only effect, or another doubt; inactive = no such curve, though single readings can be large; an effect the other way counts as inactive or inconclusive.

Sequence of Cytochrome P450 3A4 (Homo sapiens) (P08684 whole entry, looked up): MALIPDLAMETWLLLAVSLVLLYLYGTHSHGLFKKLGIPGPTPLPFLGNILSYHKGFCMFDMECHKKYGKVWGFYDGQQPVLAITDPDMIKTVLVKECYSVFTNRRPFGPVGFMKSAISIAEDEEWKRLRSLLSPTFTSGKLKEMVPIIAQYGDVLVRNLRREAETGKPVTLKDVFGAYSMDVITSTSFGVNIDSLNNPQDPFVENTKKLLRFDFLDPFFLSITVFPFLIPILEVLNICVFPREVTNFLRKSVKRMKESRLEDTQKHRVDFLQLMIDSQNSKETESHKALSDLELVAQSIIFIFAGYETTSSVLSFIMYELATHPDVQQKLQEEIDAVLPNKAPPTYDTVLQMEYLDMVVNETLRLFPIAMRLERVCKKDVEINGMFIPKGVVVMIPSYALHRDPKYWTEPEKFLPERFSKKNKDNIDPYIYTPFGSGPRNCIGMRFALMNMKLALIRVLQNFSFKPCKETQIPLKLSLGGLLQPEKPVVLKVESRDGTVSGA

In the case of `CCCCC/C=C/C=C/C=O`, the values for the caspase-3 activation in assay [1] and in assay [3] were 0.621% and 163% (active), respectively. The result in assay [2], in [4] and in assay [5] was inactive. For the same compound, the Potency result in assay [6] and in assay [7] was “inactive” each time. Moreover, the Potency in assay [8] was 50.1 µM (active).

As for `CCCCC(CC)COC(=O)CCCCC(=O)OCC(CC)CCCC` (stereo not given), the caspase-3 activation is 0.289% in assay [1] and -0.0264% in assay [9]. In addition, the compound was called inactive in [2], in assay [4] and in assay [5]. The Potency result in [6] and in assay [8] was “inactive” in each case.

In the case of `CCCCC(CC)COCC1CO1` (stereo not given), the caspase-3 activation in assay [1] is -0.684%; in [9] it was -0.156%. Moreover, the result in [2], in assay [4] and in assay [5] was inactive. Moreover, the Potency result in [6], in assay [7] and in assay [8] was “inactive” in each case.

On to `C/C(C=O)=C/c1ccccc1`, for which the values for the caspase-3 activation in assay [1] and in assay [9] were -0.174% and -1.36%, respectively. Moreover, the result in assay [2] and in [5] was inactive. The Potency entry in assay [6] and in assay [7] was “inactive” throughout.

Take `CCOc1ccc(NC(C)=O)cc1N`: the caspase-3 activation was 0.11% in assay [1] and 0.579% in assay [9]. Further, the outcome in [2], in assay [4] and in assay [5] was inactive. For the same compound, the Potency result in assay [6], in assay [7] and in assay [8] was “inactive” each time.

Take `CC(=O)Nc1ccc(N)cc1`: the figures for the caspase-3 activation in [1] and in [9] were 0.253% and -0.322%, respectively. Besides, the compound was classed as inactive in assay [2] and in assay [5]. The Potency entry in assay [6], in [7] and in [8] was “inactive” throughout.

For the compound `Fc1ccccc1`, the caspase-3 activation is -0.0832% in assay [1] and -0.374% in assay [9]. The call in [2], in assay [4] and in [5] was inactive. In addition, the Potency result in [6], in assay [7] and in assay [8] was “inactive” each time.

With `Cc1c(C(=O)O)cccc1[N+](=O)[O-]`, the values for the caspase-3 activation in assay [1] and in assay [9] were -0.447% and -0.261%, respectively. Besides, the result in assay [2], in [4] and in [5] was inactive. Moreover, the Potency result in assay [6], in assay [7] and in [8] was “inactive” throughout.

On to `CCCCC(=O)N(C)C`, for which the caspase-3 activation in [1] was 0.37%; in assay [9], -1.29%. The result in assay [2], in assay [4] and in assay [5] was inactive. Further, the Potency result in assay [6], in assay [7] and in assay [8] was “inactive” each time.

For `FB(F)F`, the caspase-3 activation was 3.07% in [1] and 0.388% in assay [9]. Also, the result in [2] and in assay [4] was inactive. Moreover, the Potency result in assay [6], in [7] and in assay [8] was “inactive” in each case.

On to `CC(C)N=C=NC(C)C`, for which the caspase-3 activation in assay [1] is -0.478%; in [9], 2.29%. Further, the call in assay [2], in [4] and in assay [5] was inactive. For the same compound, the Potency result in [6], in [7] and in [8] was “inactive” in each case.

`O=[N+]([O-])c1ccc(NCCO)c(OCCO)c1`: the caspase-3 activation in [1] was 0.383%; in assay [9], 0.77%. In addition, the outcome in assay [2], in assay [4] and in assay [5] was inactive. The Potency result in assay [6], in [7] and in [8] was “inactive” in each case.

Regarding `CC(=O)c1cc(C)oc1C`, the caspase-3 activation in assay [1] is 0.543%; in assay [9], -0.25%. Further, the outcome in assay [2], in assay [4] and in [5] was inactive. The Potency entry in [6], in assay [7] and in assay [8] was “inactive” each time.

Consider `CC(=O)Nc1ccccc1C`, for which the caspase-3 activation in assay [1] was 2.04%; in assay [9] it was 1.63%. The compound was called inactive in assay [2] and in assay [5]. Besides, the Potency entry in assay [6], in [7] and in [8] was “inactive” throughout.

As to `CC(=O)OCCC(C)C`, the caspase-3 activation is 0.804% in assay [1] and -0.942% in [9]. Further, the result in assay [2] and in assay [5] was inactive. Also, the Potency entry in assay [6], in [7] and in [8] was “inactive” throughout.

Take `Cc1ccc(C(C)(C)C)cc1`: the caspase-3 activation in assay [1] is -0.798%; in assay [9], 0.123%. Further, the compound was called inactive in assay [2], in [4] and in [5]. In addition, the Potency result in assay [6], in assay [7] and in assay [8] was “inactive” each time.

Consider `CC(=O)CCc1ccccc1`, for which the caspase-3 activation in assay [1] is -0.0155%; in [3], 0.352%. The compound was classed as inactive in assay [2], in assay [4] and in [5]. Besides, the Potency entry in assay [6], in assay [7] and in assay [8] was “inactive” throughout.

In the case of `Cc1ccc(C#N)cc1`, the caspase-3 activation is -0.175% in assay [1] and 0.0504% in assay [9]. In addition, the call in assay [2], in assay [4] and in assay [5] was inactive. The Potency result in [6], in [7] and in [8] was “inactive” in each case.

As for `CCCCC(CC)C(=O)O` (stereo not given), the caspase-3 activation is 0.178% in assay [1], -0.144% in [9] and 2.49% in [3]. The result in assay [4] and in assay [5] was inactive. The Potency result in assay [6], in assay [7] and in assay [8] was “inactive” throughout.

The values are drawn from PubChem BioAssay (NCATS).
